# Records with an inconclusive call do not appear. Calls of active or inactive are those of the source. Rule for the calls, unless noted: active = hit-call score of the fitted dose curve at least 0.9, where 1 is the maximum; inactive = score below 0.9.
# How the values were obtained:
# [1] = target: Paired box protein Pax-6 (Homo sapiens) (UniProt P26367); assay: ATG_Pax6_CIS: Attagene CIS-FACTORIAL HepG2 Assay for human Paired Box 6 (PAX6) (AID 2282956); settings: HepG2 CIS-FACTORIAL PAX6 reporter transcription, RNA readout; actives raise or lower the signal
# Procedure, shortened: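 DMSO-referenced bidirectional fits of reporter mRNA fluorescence; HepG2 with transient cis-promoter MRTUs, 24 h post-dose, RT-PCR plus capillary electrophoresis detection.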
# [2] = ATG_PXRE_CIS: Attagene CIS-FACTORIAL HepG2 Assay for human Pregnane X Receptor Element (PXRE) (AID 2282957); settings: HepG2 Attagene CIS-FACTORIAL PXRE reporter, mRNA; actives raise or lower the signal
# Procedure, shortened: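 Fluorescent capillary electrophoresis of amplified reporter cDNA gave the signal, collected 24 h after dosing HepG2 cells that held transfected cis-element reporter constructs.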
# [3] = ATG_RORE_CIS: Attagene CIS-FACTORIAL HepG2 Assay for human RAR-related Orphan Receptor Element (RORE) (AID 2282959); settings: HepG2 Attagene cis-factorial RORE reporter, mRNA; actives raise or lower the signal
# Procedure, shortened: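 Transfect HepG2 with MRTUs; treat 24 h; extract RNA; RT with oligo(dT); PCR with reporter-specific primers; 6-FAM primer extension; HpaI digest 2 h at 37 C; capillary electrophoresis. Fit vs DMSO, bidirectional.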
# [4] = ATG_Sox_CIS: Attagene CIS-FACTORIAL HepG2 Assay for human SRY-box transcription factor (SOX) (AID 2282960); settings: HepG2 Attagene cis-factorial SOX reporter, mRNA; actives raise or lower the signal
# Procedure, shortened: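 Fluorescence-labelled cDNA fragments from reporter transcripts, sized by CE, give the signal. Cells: HepG2, transiently transfected with cis-regulated reporter units. Exposure 24 h; DMSO negative control; bidirectional curve fitting.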
# [5] = target: Transcription factor Sp1 (Homo sapiens) (UniProt P08047); assay: ATG_Sp1_CIS: Attagene CIS-FACTORIAL HepG2 Assay for human Specificity Protein 1 (Sp1) (AID 2282961); settings: HepG2 Sp1 cis-reporter transcription, actives raise or lower the signal
# Procedure, shortened: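 Chemicals are dosed onto HepG2 cells transfected with multiple cis-promoter reporter constructs, and after 24 h reporter RNA is reverse-transcribed, PCR-amplified and resolved by capillary electrophoresis for fluorescence quantitation; activity is scored up or down against DMSO.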
# [6] = ATG_SREBP_CIS: Attagene CIS-FACTORIAL HepG2 Assay for human Sterol Regulatory Element Binding (SREBP) (AID 2282962); settings: HepG2 Attagene cis-factorial SREBP reporter, mRNA; actives raise or lower the signal
# Procedure, shortened: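 In this cis-format assay, HepG2 liver cells express reporters controlled by promoter elements responsive to native transcription factors. Exposure lasts 24 h; reporter mRNA fluorescence from capillary electrophoresis gives the signal, fitted bidirectionally against DMSO.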
# [7] = target: Signal transducer and activator of transcription 3 (Homo sapiens) (UniProt P40763); assay: ATG_STAT3_CIS: Attagene CIS-FACTORIAL HepG2 Assay for human Signal Transducer and Activator of Transcription 3 (STAT3) (AID 2282963); settings: HepG2, Attagene cis-factorial STAT3 reporter transcription; actives raise or lower the signal
# Procedure, shortened: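 Uses human liver HepG2 transiently carrying cis-regulated reporter transcription units. Following 24 h dosing, reporter mRNA induction was detected by RT-PCR and capillary electrophoresis, analysed bidirectionally versus DMSO.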
# [8] = ATG_TA_CIS: Attagene CIS-FACTORIAL HepG2 Assay for human TA Basal Promoter (AID 2282964); settings: HepG2 Attagene CIS-factorial TA basal promoter reporter; actives raise or lower the signal
# Procedure, shortened: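 Transfected HepG2, 24 h compound exposure; RNA → RT-PCR → FAM primer extension → HpaI cut → CE fluorescence. Gain/loss-of-signal fitted against DMSO negative control. Background-control readout.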
# [9] = ATG_TCF_b_cat_CIS: Attagene CIS-FACTORIAL HepG2 Assay for human T-Cell-Factor with beta-catenin (TCF/b-cat) (AID 2282965); settings: HepG2 TCF/beta-catenin cis-reporter transcription, actives raise or lower the signal
# Procedure, shortened: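 Using capillary electrophoresis as the read-out, labelled reporter cDNA fragments from transiently transfected HepG2 were sized and quantified. Exposure lasted 24 hours; activity in either direction was referenced to DMSO.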
# [10] = ATG_TAL_CIS: Attagene CIS-FACTORIAL HepG2 Assay for human TAL Basal Promoter (AID 2282966); settings: HepG2 Attagene cis-factorial TAL promoter reporter; actives raise or lower the signal;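 note: background control endpoint measuring basal TAL promoter reporter mRNA not a specific factor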
# Procedure, shortened: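 Transiently transfected HepG2 (cis-regulated reporter units), 24 h treatment, mRNA read by fluorescent CE after RT-PCR; bidirectional fit, DMSO baseline.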
# [11] = ATG_TGFb_CIS: Attagene CIS-FACTORIAL HepG2 Assay for human Transforming Growth Factor (TGF) (AID 2282967); settings: HepG2 Attagene CIS TGFb reporter, mRNA transcription; actives raise or lower the signal
# Procedure, shortened: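 Readout: fluorescently labeled reporter cDNA fragments resolved by capillary electrophoresis after RT-PCR. Transfected HepG2 cells dosed for 24 h; endogenous TF activity at TGFB1-linked cis element; gain or loss fitted relative to DMSO.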
# [12] = ATG_VDRE_CIS: Attagene CIS-FACTORIAL HepG2 Assay for human Vitamin D Receptor Element (VDRE) (AID 2282968); settings: HepG2 VDRE cis-reporter transcription, actives raise or lower the signal
# Procedure, shortened: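 Transfected HepG2 reporter cells, chemical treatment 24 h. RNA isolated, cDNA amplified with reporter-specific primers, products analysed by capillary electrophoresis. Endpoint fitted in both directions versus DMSO.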
# [13] = target: Estrogen receptor (Homo sapiens) (UniProt P03372); assay: ATG_ERa_TRANS: Attagene TRANS-FACTORIAL HepG2 Assay for human Estrogen Receptor alpha (ERa) (AID 2282970; active = hit-call score of the fitted dose curve at least 0.9, where 1 is the maximum); settings: HepG2 Attagene TRANS ERa GAL4 reporter, mRNA
# Procedure, shortened: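 One of 30 multiplexed endpoints from a HepG2 TRANS system, this one reports ERa-Gal4-driven reporter mRNA. Transcripts were quantified 24 hours post-dosing by fluorescent RT-PCR and capillary electrophoresis, with activity scored as induction over DMSO.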
# [14] = target: X-box-binding protein 1 (Homo sapiens) (UniProt P17861); assay: ATG_Xbp1_CIS: Attagene CIS-FACTORIAL HepG2 Assay for human X-box Binding Protein 1 (XBP1) (AID 2282972); settings: HepG2 XBP1 cis-element reporter, Attagene multiplex; actives raise or lower the signal
# Procedure, shortened: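 Changes in reporter transcript abundance, read by RT-PCR and capillary electrophoresis, reflect endogenous transcription factor activity. Transfected HepG2 cells received compound for 24 hours; DMSO defined baseline for bidirectional analysis.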
# [15] = ATG_GAL4_TRANS: Attagene TRANS-FACTORIAL HepG2 Assay for GAL4 (Internal Marker) (AID 2282976; active = hit-call score of the fitted dose curve at least 0.9, where 1 is the maximum); settings: HepG2 Attagene TRANS GAL4 internal marker reporter
# Procedure, shortened: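 HepG2 cells transiently transfected with multiplexed GAL4-UAS reporter constructs were dosed for 24 h. Reporter mRNA was measured by RT-PCR, 6-FAM primer extension, HpaI digestion and capillary electrophoresis, and gain of signal was fitted relative to DMSO.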
# [16] = ATG_PPRE_CIS: Attagene CIS-FACTORIAL HepG2 Assay for human Peroxisome Proliferator-activated Response Element (PPRE) (AID 2282958); settings: HepG2 PPRE cis-element reporter, Attagene transcription factor profiling; actives raise or lower the signal
# Procedure, shortened: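 DMSO served as negative control and baseline for bidirectional curve fitting. Signal came from PPRE-regulated reporter mRNA in HepG2 cells, measured 24 h post-dosing by RT-PCR, 6-FAM primer extension and capillary electrophoresis.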
# [17] = ATG_M_19_TRANS: Attagene TRANS-FACTORIAL HepG2 Assay for M19 Transcription Factor (Internal Marker) (AID 2282974; active = hit-call score of the fitted dose curve at least 0.9, where 1 is the maximum); settings: HepG2 Attagene TRANS-FACTORIAL M19 internal marker reporter
# Procedure, shortened: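 Multiplexed TRANS format: HepG2 liver cells bearing transient GAL4-UAS reporter units, chemical treatment 24 h, reporter transcripts quantified by RT-PCR plus capillary electrophoresis. DMSO defines baseline.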
# [18] = target: Nuclear receptor subfamily 1 group I member 3 (Homo sapiens) (UniProt Q14994); assay: ATG_CAR_TRANS: Attagene TRANS-FACTORIAL HepG2 Assay for human Constitutive Androstane Receptor (CAR) (AID 2282969; active = hit-call score of the fitted dose curve at least 0.9, where 1 is the maximum;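 note: activators raise reporter mRNA above DMSO so AC50 marks induction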); settings: HepG2 Attagene TRANS-FACTORIAL CAR reporter
# Procedure, shortened: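 Steps: transient transfection of HepG2 with multiple GAL4-UAS reporter units; 24 h compound incubation; RNA isolation, RT-PCR, 6-FAM primer extension, HpaI digest; capillary electrophoresis. Gain-of-signal relative to DMSO negative control.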
# [19] = target: Steroid hormone receptor ERR1 (Homo sapiens) (UniProt P11474); assay: ATG_ERRa_TRANS: Attagene TRANS-FACTORIAL HepG2 Assay for human Estrogen-Related Receptor alpha (ERRa) (AID 2282971; active = hit-call score of the fitted dose curve at least 0.9, where 1 is the maximum); settings: HepG2 Attagene TRANS reporter, ERRa transactivation
# Procedure, shortened: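 HepG2 cells transiently transfected with multiplexed GAL4-UAS reporter units reading chimeric ERRa-Gal4 activity; 24 h compound exposure. Reporter mRNA measured by RT-PCR, 6-FAM labelling, HpaI digest and capillary electrophoresis; gain of signal fitted versus DMSO baseline.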
# [20] = target: Estrogen-related receptor gamma (Homo sapiens) (UniProt P62508); assay: ATG_ERRg_TRANS: Attagene TRANS-FACTORIAL HepG2 Assay for human Estrogen-Related Receptor gamma (ERRg) (AID 2282977; active = hit-call score of the fitted dose curve at least 0.9, where 1 is the maximum;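 note: hits increase reporter signal over DMSO so potencies reflect activators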); settings: HepG2 Attagene TRANS reporter, ERRg transactivation
# Procedure, shortened: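 Readout: fluorescent reporter-mRNA fragments resolved by capillary electrophoresis after RT-PCR and HpaI cut. Cells: transiently transfected HepG2 carrying GAL4-UAS reporters driven by exogenous NR-Gal4 chimeras, dosed 24 h. Activity fitted upward relative to DMSO baseline.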
# Estrogen receptor (Homo sapiens), sequence (P03372 whole entry, looked up, the tested form may be a part): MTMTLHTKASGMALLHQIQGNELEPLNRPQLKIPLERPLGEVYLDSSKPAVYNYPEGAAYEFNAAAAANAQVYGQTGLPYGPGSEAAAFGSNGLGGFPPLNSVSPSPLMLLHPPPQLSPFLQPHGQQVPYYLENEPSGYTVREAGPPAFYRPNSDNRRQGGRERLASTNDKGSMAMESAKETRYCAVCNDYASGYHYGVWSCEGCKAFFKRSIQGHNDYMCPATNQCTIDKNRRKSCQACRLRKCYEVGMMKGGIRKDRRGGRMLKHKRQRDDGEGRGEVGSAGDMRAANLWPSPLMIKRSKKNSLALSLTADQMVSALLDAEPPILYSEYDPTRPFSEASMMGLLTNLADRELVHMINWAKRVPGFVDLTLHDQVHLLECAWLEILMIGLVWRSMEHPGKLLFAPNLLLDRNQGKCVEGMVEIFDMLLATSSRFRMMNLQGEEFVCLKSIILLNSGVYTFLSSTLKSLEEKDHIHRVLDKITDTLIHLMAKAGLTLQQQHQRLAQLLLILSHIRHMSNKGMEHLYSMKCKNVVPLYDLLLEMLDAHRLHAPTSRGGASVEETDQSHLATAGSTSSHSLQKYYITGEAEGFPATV
# Paired box protein Pax-6 (Homo sapiens), sequence (P26367 whole entry, looked up): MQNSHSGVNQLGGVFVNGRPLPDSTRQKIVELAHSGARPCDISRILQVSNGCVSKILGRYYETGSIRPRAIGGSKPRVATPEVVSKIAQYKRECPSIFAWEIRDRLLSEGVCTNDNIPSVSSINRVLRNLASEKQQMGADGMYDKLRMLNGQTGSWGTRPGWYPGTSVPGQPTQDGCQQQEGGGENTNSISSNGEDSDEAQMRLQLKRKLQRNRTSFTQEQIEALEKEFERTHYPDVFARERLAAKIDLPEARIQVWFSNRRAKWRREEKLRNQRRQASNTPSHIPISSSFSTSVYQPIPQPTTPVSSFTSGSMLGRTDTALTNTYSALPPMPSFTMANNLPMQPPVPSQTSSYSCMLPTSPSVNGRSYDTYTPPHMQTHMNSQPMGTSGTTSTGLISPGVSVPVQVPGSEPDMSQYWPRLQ
# X-box-binding protein 1 (Homo sapiens), sequence (P17861 whole entry, looked up): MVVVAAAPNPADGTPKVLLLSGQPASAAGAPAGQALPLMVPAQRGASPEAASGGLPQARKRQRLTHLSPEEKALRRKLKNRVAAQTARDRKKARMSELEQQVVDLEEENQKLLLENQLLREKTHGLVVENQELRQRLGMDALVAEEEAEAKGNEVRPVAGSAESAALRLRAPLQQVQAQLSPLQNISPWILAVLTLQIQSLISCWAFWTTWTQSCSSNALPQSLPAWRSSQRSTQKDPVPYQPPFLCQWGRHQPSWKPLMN
# Transcription factor Sp1 (Homo sapiens), sequence (P08047 whole entry, looked up): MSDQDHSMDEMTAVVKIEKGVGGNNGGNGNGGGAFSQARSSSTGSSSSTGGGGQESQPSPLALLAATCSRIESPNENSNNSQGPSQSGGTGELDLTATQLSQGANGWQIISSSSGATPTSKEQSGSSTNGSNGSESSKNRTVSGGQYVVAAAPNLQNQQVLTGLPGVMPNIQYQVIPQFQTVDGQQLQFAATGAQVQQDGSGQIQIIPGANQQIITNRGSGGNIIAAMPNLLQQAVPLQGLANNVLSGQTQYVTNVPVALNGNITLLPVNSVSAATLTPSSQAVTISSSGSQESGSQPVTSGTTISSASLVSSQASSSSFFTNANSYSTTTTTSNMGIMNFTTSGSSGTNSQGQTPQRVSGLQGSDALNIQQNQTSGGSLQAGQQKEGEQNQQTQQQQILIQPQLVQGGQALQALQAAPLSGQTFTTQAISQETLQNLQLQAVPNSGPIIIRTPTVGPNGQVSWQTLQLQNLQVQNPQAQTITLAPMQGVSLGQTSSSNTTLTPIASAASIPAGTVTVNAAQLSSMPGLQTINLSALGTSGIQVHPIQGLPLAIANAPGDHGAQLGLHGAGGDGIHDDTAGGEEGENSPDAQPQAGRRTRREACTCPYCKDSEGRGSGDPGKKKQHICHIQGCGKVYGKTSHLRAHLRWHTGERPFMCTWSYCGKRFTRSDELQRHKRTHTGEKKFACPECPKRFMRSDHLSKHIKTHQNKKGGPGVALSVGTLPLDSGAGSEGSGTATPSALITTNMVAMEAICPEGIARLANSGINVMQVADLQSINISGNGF
# Signal transducer and activator of transcription 3 (Homo sapiens), sequence (P40763 whole entry, looked up): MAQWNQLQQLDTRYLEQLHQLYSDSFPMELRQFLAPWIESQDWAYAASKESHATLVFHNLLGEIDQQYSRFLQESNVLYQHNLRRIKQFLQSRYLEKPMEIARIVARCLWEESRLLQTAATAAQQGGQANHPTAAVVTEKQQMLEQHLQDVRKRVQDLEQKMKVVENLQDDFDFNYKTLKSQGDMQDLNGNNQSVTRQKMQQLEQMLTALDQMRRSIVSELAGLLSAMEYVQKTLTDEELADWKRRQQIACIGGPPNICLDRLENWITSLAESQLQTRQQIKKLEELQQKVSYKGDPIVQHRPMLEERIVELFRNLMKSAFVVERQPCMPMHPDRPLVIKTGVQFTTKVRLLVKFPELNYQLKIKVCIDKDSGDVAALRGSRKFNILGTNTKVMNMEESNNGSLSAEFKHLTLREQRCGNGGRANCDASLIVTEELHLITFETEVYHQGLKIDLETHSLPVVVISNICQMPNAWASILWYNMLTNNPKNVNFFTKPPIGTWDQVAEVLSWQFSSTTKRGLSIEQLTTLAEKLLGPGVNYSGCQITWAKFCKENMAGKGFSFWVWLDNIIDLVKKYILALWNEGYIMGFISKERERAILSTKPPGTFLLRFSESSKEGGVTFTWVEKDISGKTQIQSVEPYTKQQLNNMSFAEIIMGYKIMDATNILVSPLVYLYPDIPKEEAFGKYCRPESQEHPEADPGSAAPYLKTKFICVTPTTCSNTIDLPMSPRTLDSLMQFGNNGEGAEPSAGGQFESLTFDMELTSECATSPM
# Nuclear receptor subfamily 1 group I member 3 (Homo sapiens), sequence (Q14994 whole entry, looked up, the tested form may be a part): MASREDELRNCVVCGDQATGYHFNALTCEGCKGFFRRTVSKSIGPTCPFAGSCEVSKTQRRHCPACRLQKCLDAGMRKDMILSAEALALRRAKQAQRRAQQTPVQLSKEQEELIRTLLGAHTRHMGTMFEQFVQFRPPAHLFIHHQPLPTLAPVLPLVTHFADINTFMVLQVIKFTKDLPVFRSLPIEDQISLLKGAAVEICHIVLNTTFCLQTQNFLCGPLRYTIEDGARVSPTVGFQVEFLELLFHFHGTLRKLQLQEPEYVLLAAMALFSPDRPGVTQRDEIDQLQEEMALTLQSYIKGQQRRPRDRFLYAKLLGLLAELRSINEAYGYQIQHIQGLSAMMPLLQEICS
# Steroid hormone receptor ERR1 (Homo sapiens), sequence (P11474 whole entry, looked up, the tested form may be a part): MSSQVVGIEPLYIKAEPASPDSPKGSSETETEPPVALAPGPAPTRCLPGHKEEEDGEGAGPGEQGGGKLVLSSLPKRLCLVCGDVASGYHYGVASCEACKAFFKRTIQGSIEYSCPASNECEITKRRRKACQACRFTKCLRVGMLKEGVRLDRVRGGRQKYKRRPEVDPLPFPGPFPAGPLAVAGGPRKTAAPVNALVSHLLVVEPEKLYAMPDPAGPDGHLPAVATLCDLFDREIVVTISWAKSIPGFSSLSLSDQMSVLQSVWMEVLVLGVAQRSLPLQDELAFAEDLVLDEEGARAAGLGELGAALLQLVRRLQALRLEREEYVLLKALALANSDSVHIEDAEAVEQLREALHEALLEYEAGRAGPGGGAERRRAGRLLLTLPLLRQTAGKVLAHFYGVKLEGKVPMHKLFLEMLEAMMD
# Estrogen-related receptor gamma (Homo sapiens), sequence (P62508 whole entry, looked up, the tested form may be a part): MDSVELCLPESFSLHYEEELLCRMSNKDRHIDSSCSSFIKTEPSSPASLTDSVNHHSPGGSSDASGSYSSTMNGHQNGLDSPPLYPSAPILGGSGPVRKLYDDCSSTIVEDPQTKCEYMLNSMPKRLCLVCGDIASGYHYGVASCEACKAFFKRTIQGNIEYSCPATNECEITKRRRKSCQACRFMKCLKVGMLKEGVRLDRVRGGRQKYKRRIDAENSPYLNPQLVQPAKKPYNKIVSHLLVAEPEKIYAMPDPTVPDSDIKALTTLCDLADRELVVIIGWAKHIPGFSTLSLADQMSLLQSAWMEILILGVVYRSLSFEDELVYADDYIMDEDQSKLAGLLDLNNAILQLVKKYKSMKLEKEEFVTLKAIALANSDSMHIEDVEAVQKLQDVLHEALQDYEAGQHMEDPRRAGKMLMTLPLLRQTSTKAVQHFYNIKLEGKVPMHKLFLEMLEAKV
structure (smiles),measurement,setting,value
CC1(C)[C@H](C(=O)OCc2cccc(Oc3ccccc3)c2)[C@@H]1C=C(Cl)Cl,outcome,[1],inactive
same,AC50,[2],4.97 µM (active)
same,outcome,[3],inactive
same,outcome,[4],inactive
same,outcome,[5],inactive
same,outcome,[6],inactive
same,outcome,[7],inactive
same,outcome,[8],inactive
same,outcome,[9],inactive
same,outcome,[10],inactive
same,outcome,[11],inactive
same,outcome,[12],inactive
same,outcome,[13],inactive
same,outcome,[14],inactive
same,outcome,[15],inactive
CC(=O)C=CC1=C(C)CCCC1(C)C,outcome,[1],inactive
same,AC50,[2],0.716 µM (active)
same,outcome,[3],inactive
same,outcome,[4],inactive
same,outcome,[5],inactive
same,outcome,[6],inactive
same,outcome,[7],inactive
same,outcome,[8],inactive
same,outcome,[9],inactive
same,outcome,[10],inactive
same,outcome,[11],inactive
same,AC50,[12],1.26 µM (active)
same,outcome,[13],inactive
same,outcome,[14],inactive
CCCCO,outcome,[1],inactive
same,outcome,[2],inactive
same,outcome,[16],inactive
same,outcome,[4],inactive
same,outcome,[5],inactive
same,outcome,[6],inactive
same,outcome,[7],inactive
same,outcome,[9],inactive
same,outcome,[10],inactive
same,outcome,[11],inactive
same,outcome,[14],inactive
same,outcome,[17],inactive
same,outcome,[15],inactive
Nc1cccc(S(=O)(=O)c2cccc(N)c2)c1,outcome,[1],inactive
same,outcome,[2],inactive
same,outcome,[16],inactive
same,outcome,[5],inactive
same,outcome,[6],inactive
same,outcome,[7],inactive
same,outcome,[8],inactive
same,outcome,[9],inactive
same,outcome,[10],inactive
same,outcome,[11],inactive
same,outcome,[12],inactive
same,outcome,[18],inactive
same,outcome,[13],inactive
same,outcome,[19],inactive
same,outcome,[14],inactive
same,outcome,[20],inactive
CC(CN1c2ccccc2Sc2ccccc21)N(C)C (stereo not given),AC50,[1],44 µM (active)
same,AC50,[2],5.52 µM (active)
same,outcome,[3],inactive
same,outcome,[4],inactive
same,outcome,[5],inactive
same,outcome,[6],inactive
same,outcome,[7],inactive
same,outcome,[8],inactive
same,AC50,[9],33.4 µM (active)
same,AC50,[10],50.2 µM (active)
same,outcome,[11],inactive
same,AC50,[14],24.2 µM (active)
same,outcome,[17],inactive
CC(CCO)CCc1ccccc1 (stereo not given),outcome,[1],inactive
same,AC50,[2],41.1 µM (active)
same,outcome,[16],inactive
same,outcome,[4],inactive
same,outcome,[5],inactive
same,outcome,[6],inactive
same,outcome,[8],inactive
same,outcome,[9],inactive
same,outcome,[10],inactive
same,outcome,[11],inactive
same,outcome,[12],inactive
same,AC50,[13],25.2 µM (active)
same,outcome,[14],inactive
same,outcome,[17],inactive
CC1CCC2CC1C2(C)C (stereo not given),outcome,[1],inactive
same,outcome,[2],inactive
same,outcome,[3],inactive
same,outcome,[4],inactive
same,outcome,[5],inactive
same,outcome,[6],inactive
same,outcome,[7],inactive
same,outcome,[8],inactive
same,outcome,[9],inactive
same,outcome,[10],inactive
same,outcome,[11],inactive
same,outcome,[18],inactive
same,outcome,[14],inactive
same,outcome,[17],inactive
Cc1ccc(C(C)C)cc1O,outcome,[1],inactive
same,AC50,[2],14.2 µM (active)
same,outcome,[3],inactive
same,outcome,[4],inactive
same,outcome,[5],inactive
same,outcome,[6],inactive
same,outcome,[7],inactive
same,outcome,[8],inactive
same,outcome,[9],inactive
same,outcome,[10],inactive
same,outcome,[11],inactive
same,AC50,[12],26.9 µM (active)
same,outcome,[14],inactive
same,outcome,[15],inactive
O=C(COc1ccc(Cl)cc1)N1CCN(Cc2ccc3c(c2)OCO3)CC1,AC50,[1],57.7 µM (active)
same,AC50,[2],4.76 µM (active)
same,outcome,[3],inactive
same,outcome,[4],inactive
same,outcome,[5],inactive
same,AC50,[6],27.1 µM (active)
same,outcome,[7],inactive
same,outcome,[8],inactive
same,outcome,[9],inactive
same,outcome,[10],inactive
same,outcome,[11],inactive
same,outcome,[12],inactive
same,outcome,[13],inactive
same,outcome,[19],inactive
same,outcome,[17],inactive
same,outcome,[15],inactive
same,outcome,[20],inactive

# Reference: PubChem BioAssay (EPA / NIEHS)
